High-throughput results from PubChem.
A selection: hits, their analogues and other compounds. The true share with any hit is near 3.6%.
WT yeast gro inh = growth inhibition of WT yeast, mitochondrial fusion screen; mitochondrial fusion phenotypic screen, WT strain; inhibition, % at 10 µM; 2.1% of 190,000 active; AID 1362; in the data active = inhibition above about 58%; tested in S. cerevisiae
DAT uptake mod = modulates human dopamine transporter uptake under cocaine. LLC-PK1 hDAT cells, [14C]-dopamine uptake with cocaine IC80; actives deviate in either direction. Q01959. AID 449768. B-score at 10 µM. 1.3% of 110,000 active;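 active = Z score or B-score, a plate-position-corrected score, falls beyond the plate's 99.7% confidence bounds, in either direction; inactive = both scores lie inside the 99.7% bounds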;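 note: scored against the spread of the other compound wells on the same plate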
Target sequence (Q01959 whole entry, looked up): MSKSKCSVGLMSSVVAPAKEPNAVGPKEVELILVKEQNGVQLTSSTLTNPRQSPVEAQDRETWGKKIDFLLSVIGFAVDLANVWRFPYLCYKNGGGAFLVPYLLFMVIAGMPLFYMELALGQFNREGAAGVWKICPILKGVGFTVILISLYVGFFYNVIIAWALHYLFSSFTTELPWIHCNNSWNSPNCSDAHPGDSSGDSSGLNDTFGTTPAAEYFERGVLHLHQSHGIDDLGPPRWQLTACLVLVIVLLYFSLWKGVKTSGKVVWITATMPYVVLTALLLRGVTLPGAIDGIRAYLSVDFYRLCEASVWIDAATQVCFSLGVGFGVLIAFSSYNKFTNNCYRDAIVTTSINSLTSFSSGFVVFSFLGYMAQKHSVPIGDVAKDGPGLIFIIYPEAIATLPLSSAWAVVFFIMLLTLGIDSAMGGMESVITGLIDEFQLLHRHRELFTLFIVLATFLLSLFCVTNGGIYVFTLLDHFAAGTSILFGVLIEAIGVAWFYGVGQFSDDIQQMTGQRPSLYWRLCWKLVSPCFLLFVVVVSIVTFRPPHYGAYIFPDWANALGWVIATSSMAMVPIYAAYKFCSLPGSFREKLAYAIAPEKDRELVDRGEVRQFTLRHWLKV
HCT116 bCat-KO = beta-catenin-lacking colon tumor cell growth suppression; HCT116 beta-catenin knockout viability, CellTiter-Glo, 60 h; stronger effect = lower value; 1.5% of 140,000 active; viability, % at 10 µM;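 active = viability at or under a set limit, the compound median less 4 SD, cut at about 6% in these data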;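 note: 0% = Hyamine 1622 control at 20 µM and 100% = untreated cell control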
HCT116 PTEN-null = suppresses growth of cells with PTEN deletion; HCT116 PTEN-null viability, CellTiter-Glo, 60 h; stronger effect = lower value; viability, % at 10 µM; 1.2% of 140,000 active; AID 827;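 active = viability at or below a set limit, 4 SD under the median of all tested compounds, cut at about 3.7% in these data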;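 note: PTEN knockout HCT116 line with beta catenin targeted HCT116 as companion control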
The depositor's hits bear a star; . = no result shown.

SMILES | WT yeast gro inh | DAT uptake mod | HCT116 bCat-KO | HCT116 PTEN-null
Cc1ccn2c(-c3csc(NCc4ccccc4)n3)c(C)nc2c1 | 21 | 2.9* | 51 | 49
Cc1cccc2cc(CN(CC3CCCO3)C(=O)c3cnccn3)c(=O)[nH]c12 (centres undefined) | 12 | 0.66 | 100 | 98
Cc1ccc(NC(=O)c2c(O)c3ccccc3n(C)c2=O)nc1 | 8 | -0.29 | 77 | 60
C#CCOCCOCCOCCNc1nc(N2CCN(C(=O)C([C@@H](C)CC)n3cc(C(N)CO)nn3)CC2)nc(N2CCN(C(=O)[C@H](CCC(=O)O)n3cc(C(N)[C@H](C)CC)nn3)CC2)n1 (some centres undefined) | . | -1.4 | . | .
O=S(=O)(c1ccc(F)cc1)N1CN(Cc2ccco2)c2nc3ccccc3nc21 | 63* | -0.061 | 87 | 93
Cc1nc2cc(NS(=O)(=O)c3c(C)c(C)cc(C)c3C)ccc2s1 | 69* | 1.8 | 37 | 52
Cc1ccsc1C(=O)N1CC(=O)Nc2ccccc21 | -50 | 0.13 | 73 | 70
CCCC(C)NC(=O)c1ccccc1SC (centres undefined) | -25 | . | . | .
O=C(CNC(=S)N(Cc1ccccc1)Cc1ccccc1F)NCCc1ccc(Cl)cc1 | 75* | . | . | .
CSc1ccc(Cl)c(C(=O)OCC(=O)NCC(C)C)c1 | 10 | -0.22 | 99 | 111
Oc1c(C(Nc2nc3ccccc3s2)c2ccco2)ccc2cccnc12 (centres undefined) | -9 | 0.42 | 13 | 15
COc1c(C(=O)NCCSC(C)(C)C)ccc2ccccc12 | 24 | . | 90 | 97
COc1ccccc1N1CCN(Cc2cc(Br)c(O)c3ncccc23)CC1 | 7 | 0.35 | 2.2* | 2.1*
CN(c1ccccc1)c1ccc(/C=C/[N+](=O)[O-])cc1 | 81 | . | 4.7* | 3.5*
CCn1c(NC(=O)c2ccc(C)cc2)c2ccccc2nc1=O | -18 | -0.26 | 98 | 106
CNc1nc(Nc2ccc(C(C)=O)cc2)nc(OC(C(F)(F)F)C(F)(F)F)n1 | 25 | -5.9* | 70 | 74
CC(NC(=O)CNC(=O)C(Cc1ccccc1)NC(=O)OCc1ccccc1)C(N)=O (centres undefined) | 6 | . | . | .
O=c1c(C=NCc2cccnc2)c(C(F)(F)F)[nH]n1-c1nc2ccccc2s1 | 9 | . | . | .
Cc1ccc(N2NC(C)(c3cccs3)NC2=S)cc1 (centres undefined) | 42 | . | 89 | 88
CCOc1ccc(-c2nnc(SCC(=O)Nc3ccc4c(c3)c3ccccc3n4CC)n2N)cc1 | 4 | -1 | 3.9* | 5
Cn1c(N)c(C#N)c2c(c1=S)CSC(C)(C)C2 | -7 | -7.8* | 102 | 101
Cc1cc(Cl)ccc1NC(=S)NCc1ccco1 | -1 | . | 89 | 78
COc1ccccc1CNC(=O)c1c(N)n(CCCN2CCOCC2)c2nc3ccccc3nc12 | 37 | . | 11 | 8
O=C(NNc1ccc(C2CCCCC2)cc1)C(O)(c1ccccc1)c1cccs1 (centres undefined) | 89* | 0.94 | 72 | 58
COc1cccc([C@@H]2Oc3ccc(OC)cc3C(=O)[C@H]2O)c1 | 2 | 0.29 | 5.3* | 9
SMILES | WT yeast gro inh | DAT uptake mod | HCT116 bCat-KO | HCT116 PTEN-null
COc1ncnc2c1oc1ccccc12 | 23 | . | . | .
CCOC(=O)C1CCN(C(=O)c2sc3ncnc(N4CCC(C)CC4)c3c2C)CC1 | 22 | 2.5* | 86 | 85
Cc1cc(Oc2nc3c(C)cccn3c(=O)c2/C=C(\C#N)S(=O)(=O)c2ccccc2)ccc1Cl | 24 | . | 1.6* | 2.3*
Clc1ccc(-c2nnc(NCc3ccccc3)c3ccccc23)cc1 | 73* | . | 82 | 65
CN1CCN(CCCNC(=O)c2cc3c(-c4ccc(Cl)cc4)nn(C)c3s2)CC1 | 13 | 0.44 | 1.5* | 1.7*
O=C(Nc1ccc2nn(-c3ccccc3)nc2c1)c1ccco1 | 5 | . | 94 | 97
CCn1c(SCC(=O)Nc2ccc(C)cc2)nnc1-c1ccc(O)cc1 | 2 | -1.1 | 91 | 89
CN(CC(=O)Nc1ccccc1C(F)(F)F)C(=O)COc1ncnc2ccccc12 | -35 | . | . | .
c1cc2c(cc1C1CCCCC1)c1c3n2CCCNC3CCC1 (centres undefined) | 91 | -1.7 | 0.5* | 0.7*
C/C(=N/Nc1cc(-c2ccccc2)nc(-c2ccccc2)n1)c1ccc(O)cc1 | 98* | . | 17 | 13
COc1ccccc1NC(=O)c1ccc(NC(=O)COC(=O)CC(NC(=O)c2ccccc2Cl)c2ccccc2)cc1 (centres undefined) | -3 | . | 87 | 95
O=C(Oc1c(CN2CCOCC2)cc(Cl)c2cccnc12)c1ccccc1Cl | 4 | . | . | .
Cc1oc(-c2cccc3ccccc23)nc1CN1CCN(c2ncnc3ccccc23)CC1 | 63* | . | . | .
Cc1ccc2c(c1)c(N=O)c(O)n2Cc1ccc(Cl)cc1 | 74* | . | . | .
CCOC(=O)C1(CCOC)CCN(C(=O)c2sccc2C)CC1 | -2 | . | . | .
COc1ccc(-c2nn(CCC#N)cc2/C=N/O)cc1OC | 0 | . | . | .
C=CCn1cccc(/C=C/C(=O)c2ccc(C(C)(C)C)cc2)c1=S | 50 | . | 1.4* | 1.8*
CC1(C(=O)NC(=S)NNC(=O)c2ccncc2)CCCCC1 | 2 | . | 22 | 20
CCCOc1ccc(C(C)=O)cc1CN1CCOCC1 | -3 | . | 95 | 98
Cc1ccc2sc(N(CCCN(C)C)C(=O)c3ccc(Br)s3)nc2c1C | 87* | . | . | .
FC(F)(F)c1ccc(NC(=S)NCc2ccccc2)cc1 | 60* | . | . | .
Cn1cccc1-c1nc2ccc(NC(=O)c3ccccc3)cc2[nH]1 | 0 | 1.6 | 90 | 89
COc1ccc(C2(O)CN(c3ccc(C)cc3)C3=[N+]2CCCC3)cc1 (centres undefined) | -6 | . | . | .
COc1ccc(N2C3=C(CC4=C2CC(C)(C)CC4=O)C(=O)CC(C)(C)C3)cc1 | -6 | 0.31 | 1.1* | 1.1*
CC(Sc1ccsc1[N+](=O)[O-])C(=O)N1CCN(c2ccccn2)CC1 (centres undefined) | 32 | . | . | .
SMILES | WT yeast gro inh | DAT uptake mod | HCT116 bCat-KO | HCT116 PTEN-null
CCOc1ccc(-c2nc3n(c(=O)c2C#N)CCCS3)cc1 | -7 | -0.19 | 108 | 97
COc1cccc(-c2nc(-c3ccc(NC(=O)c4cccs4)cc3)no2)c1 | 58* | -0.86 | 79 | 84
C=CCSc1nnc(-c2cc3c(-c4ccccc4)nn(C)c3s2)n1C | 7 | 1.2 | 71 | 53
CCCCn1c(O)c(N=Nc2ccccn2)c2ccccc21 | 68* | . | 83 | 82
CCC1=NN2C(=N)/C(=C\c3cccn3-c3ccc(C)cc3C)C(=O)N=C2S1 | 84* | . | . | .
CCn1c2ccccc2c2cc(NC(=O)CSc3nnc(-c4ccccc4OC)n3N)ccc21 | -9 | 2.8* | 98 | 98
O=C(NCCCn1ccnc1)c1ccc(S(=O)(=O)N2CCCCCC2)cc1 | -22 | 3.1* | 104 | 108
